The results in this text go back to PubChem BioAssay.

A number with no mark means an inactive call. For some of these results: Results with a measured potency or affinity are listed apart. Activity calls are given as the source filed them. Unless noted, how the calls were made is not given here.

Assay [1] in a line: antimalarial activity against Dd2 strain (AID 2302;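 active means growth inhibition above 50% at the single 2 µM test dose, taken to imply half-maximal potency below 2 µM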;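 further: 0% = DMSO untreated growth and 100% = chloroquine plus artemisinin killed control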). As to conditions: P. falciparum Dd2 in RBCs, LDH growth readout, 72 h; at 2 µM; hits give high values.
Assay [2] is described as follows: HepG2 cytotoxicity, primary screen, cytotoxicity control for P. falciparum antimalarial project, cell-based, ATP luminescence (AID 2303;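 active means inhibition above 50%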;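 further: 0% = DMSO wells and 100% = digitonin-killed cells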). As to conditions: HepG2 viability, 24-48 h, at 10 µM, hits give high values.
For assay [3], the target named is L-lactate dehydrogenase (Plasmodium falciparum (isolate CDC / Honduras)) (UniProt Q27743). In words: PfLDH activity inhibition – cell lysate, 3D7 strain, counter-screen for P. falciparum growth inhibition project (AID 2304).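 Further: 0% = vehicle and 100% = reference inhibitor.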 As to conditions: P. falciparum 3D7 crude extract, LDH APAD/NBT absorbance; at 2 µM; hits give high values.
Assay [4] in a line: inhibition of 3D7 malaria parasite growth – strain 3D7 (AID 2306).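 Further: 0% = DMSO wells and 100% = chloroquine plus artemisinin control wells.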 As to conditions: P. falciparum 3D7 erythrocytic growth, LDH absorbance, 72 h; at 2 µM; hits give high values.
Assay [5] deals with Calcium-dependent protein kinase 1 (Plasmodium falciparum (isolate 3D7)) (UniProt P62344). In words: PfCDPK1 kinase inhibitors, biochemical, TCAMS library (AID 1159585; cut-off not given, nearly all actives have IC50 up to about 0.98 µM;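 further: inhibitors leave more ATP so luminescence rises with inhibition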). As to conditions: recombinant PfCDPK1, Kinase-Glo ATP depletion luminescence.
Assay [6] deals with Plasmodium falciparum protein kinase 6 (PK6, PF3D7_1337100) (UniProt Q8IDW1). Put plainly: PfPK6 kinase inhibitors, biochemical, TCAMS library (AID 1159586). As to conditions: recombinant PfPK6, Kinase-Glo ATP depletion luminescence. On the technique in general: Kinase-Glo measures the ATP left after a reaction by luminescence.
The target in assay [7] is Protein kinase 7 (PK7), Plasmodium falciparum 3D7 (PF3D7_0213400) (UniProt Q7YTF7). Put plainly: inhibition of Plasmodium PK7 catalytic activity – biochemical, TCAMS antimalarial set, Kinase-Glo luminescence (AID 1159587). As to conditions: recombinant PfPK7, Kinase-Glo ATP depletion luminescence.
The target of assay [8] is Calcium-dependent protein kinase 4 (Plasmodium falciparum (isolate 3D7)) (UniProt Q8IBS5). In words: PfCDPK4 kinase inhibitors, biochemical, TCAMS library (AID 1159588; cut-off not given, nearly all actives have IC50 up to about 0.91 µM). As to conditions: recombinant PfCDPK4, Kinase-Glo ATP depletion luminescence.
Calcium-dependent protein kinase 4 (Plasmodium falciparum (isolate 3D7)), sequence (Q8IBS5 whole entry, looked up): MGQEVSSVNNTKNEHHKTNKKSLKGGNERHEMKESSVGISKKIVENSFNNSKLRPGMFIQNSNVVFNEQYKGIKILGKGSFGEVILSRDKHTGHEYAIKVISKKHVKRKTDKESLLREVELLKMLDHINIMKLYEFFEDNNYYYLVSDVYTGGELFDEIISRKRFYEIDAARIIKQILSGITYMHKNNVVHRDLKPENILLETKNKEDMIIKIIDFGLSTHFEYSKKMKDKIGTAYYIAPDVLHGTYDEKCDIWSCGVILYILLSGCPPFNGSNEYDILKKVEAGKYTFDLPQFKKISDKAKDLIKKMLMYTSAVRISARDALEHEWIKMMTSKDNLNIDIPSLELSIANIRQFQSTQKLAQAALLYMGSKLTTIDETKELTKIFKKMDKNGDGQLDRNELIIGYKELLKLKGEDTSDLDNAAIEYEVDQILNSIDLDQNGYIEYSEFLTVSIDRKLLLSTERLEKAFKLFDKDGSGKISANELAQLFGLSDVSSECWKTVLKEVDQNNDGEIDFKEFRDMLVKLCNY

Calcium-dependent protein kinase 1 (Plasmodium falciparum (isolate 3D7)), sequence (P62344 whole entry, looked up): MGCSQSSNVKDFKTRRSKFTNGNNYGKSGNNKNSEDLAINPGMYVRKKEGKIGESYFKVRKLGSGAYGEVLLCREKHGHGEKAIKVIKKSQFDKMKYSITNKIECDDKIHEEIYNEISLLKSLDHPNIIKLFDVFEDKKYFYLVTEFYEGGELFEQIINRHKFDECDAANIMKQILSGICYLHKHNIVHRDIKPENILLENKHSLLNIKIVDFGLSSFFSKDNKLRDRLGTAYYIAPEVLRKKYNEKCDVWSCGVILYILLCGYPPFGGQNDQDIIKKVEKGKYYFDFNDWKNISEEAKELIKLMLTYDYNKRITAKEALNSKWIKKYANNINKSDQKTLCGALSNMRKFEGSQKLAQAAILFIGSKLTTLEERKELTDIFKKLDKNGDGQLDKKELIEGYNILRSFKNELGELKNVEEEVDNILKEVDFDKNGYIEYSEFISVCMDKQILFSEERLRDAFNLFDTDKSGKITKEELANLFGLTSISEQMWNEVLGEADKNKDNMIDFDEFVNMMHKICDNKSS
Protein kinase 7 (PK7), Plasmodium falciparum 3D7 (PF3D7_0213400), sequence (Q7YTF7 1-343): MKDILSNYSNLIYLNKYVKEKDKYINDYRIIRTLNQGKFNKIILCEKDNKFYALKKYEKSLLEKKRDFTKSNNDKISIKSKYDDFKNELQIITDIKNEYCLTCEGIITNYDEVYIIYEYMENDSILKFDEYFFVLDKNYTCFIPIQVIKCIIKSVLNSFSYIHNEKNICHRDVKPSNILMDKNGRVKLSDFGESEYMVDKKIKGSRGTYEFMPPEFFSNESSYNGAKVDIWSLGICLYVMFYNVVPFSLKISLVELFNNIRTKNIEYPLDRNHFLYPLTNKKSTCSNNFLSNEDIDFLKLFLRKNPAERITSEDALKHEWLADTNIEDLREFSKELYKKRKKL
Plasmodium falciparum protein kinase 6 (PK6, PF3D7_1337100), sequence (Q8IDW1 1-305): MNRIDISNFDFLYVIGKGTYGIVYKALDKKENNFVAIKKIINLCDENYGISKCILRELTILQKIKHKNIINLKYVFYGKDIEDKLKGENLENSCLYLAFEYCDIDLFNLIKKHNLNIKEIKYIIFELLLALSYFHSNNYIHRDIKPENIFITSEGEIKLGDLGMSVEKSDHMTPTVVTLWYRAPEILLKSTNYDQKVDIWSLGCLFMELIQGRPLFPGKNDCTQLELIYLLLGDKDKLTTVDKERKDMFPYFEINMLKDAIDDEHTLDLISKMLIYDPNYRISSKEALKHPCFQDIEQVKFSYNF
L-lactate dehydrogenase (Plasmodium falciparum (isolate CDC / Honduras)), sequence (Q27743 whole entry, looked up): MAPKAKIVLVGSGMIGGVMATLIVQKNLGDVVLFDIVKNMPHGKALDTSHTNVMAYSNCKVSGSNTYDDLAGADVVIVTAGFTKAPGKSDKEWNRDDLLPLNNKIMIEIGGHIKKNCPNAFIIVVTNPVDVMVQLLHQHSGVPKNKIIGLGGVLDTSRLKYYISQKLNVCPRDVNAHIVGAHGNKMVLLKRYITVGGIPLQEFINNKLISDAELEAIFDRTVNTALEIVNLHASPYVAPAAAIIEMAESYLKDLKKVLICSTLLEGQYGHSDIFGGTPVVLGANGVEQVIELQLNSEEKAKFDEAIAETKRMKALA

Consider `Cc1nc2nc(N)nc(N)c2c(C)c1Cc1cccc(C(N)=O)c1`, for which the figures for the growth inhibition in assay [1] and in assay [4] were -1% and 91% (active), respectively. The inhibition (commonly the drop in the measured response relative to a control, in per cent) in assay [2] is 59% (active); in assay [3] it was 5%. Besides, the outcome in assay [5], in assay [6], in assay [7] and in assay [8] was inactive.

Turning to `COc1cc(NC(=O)c2sc(-c3ccc(Cl)cc3)cc2NC(=O)CN2CC[C@@H](O)C2)ccc1OCCN1CCCC1`, the growth inhibition was 79% (active) in assay [1] and 90% (active) in assay [4]. The results for the inhibition in assay [2] and in assay [3] were 56% (active) and 6%, respectively. For the same compound, the result in assay [5], in assay [6], in assay [7] and in assay [8] was inactive.

Take `O=C(Nc1ccc(Cl)cc1)c1ccc(CN2CCCN(Cc3cccc(F)c3)CC2)cc1`: the growth inhibition is 8% in assay [1] and 91% (active) in assay [4]. Moreover, the inhibition in assay [2] is 59% (active); in assay [3] it was 6%. Besides, the result in assay [5], in assay [6], in assay [7] and in assay [8] was inactive.

For the compound `Cc1cc(N[C@@H](Cc2ccccc2)C(=O)NCc2cccs2)nc(NCCc2ccccc2)n1`, the growth inhibition was 61% (active) in assay [1] and 92% (active) in assay [4]. For the same compound, the inhibition was 6% in assay [2] and -1% in assay [3]. Also, the outcome in assay [5], in assay [6], in assay [7] and in assay [8] was inactive.

For `CCC[C@@H]([C@@H](CC1CCCCC1)C(=O)NC(C(=O)Nc1nccs1)C(CC)c1ccccc1)N(O)C=O` (stereo not given in full), the growth inhibition in assay [1] is 19%; in assay [4] it was 89% (active). Besides, the inhibition in assay [2] was 50% (active); in assay [3] it was -4%. Also, the outcome in assay [5], in assay [6], in assay [7] and in assay [8] was inactive.

Regarding `FC(F)(F)c1ccc2nccc(NN=Cc3ccccc3Cl)c2c1`, the growth inhibition in assay [1] was 83% (active); in assay [4], 101% (active). Besides, the inhibition in assay [2] was -6%; in assay [3], 5%. In addition, the outcome in assay [5], in assay [6], in assay [7] and in assay [8] was inactive.

As for `COc1ccc(C=CC(=O)NC(=O)c2ccccc2OC(=O)c2ccccc2)cc1OC`, the values for the growth inhibition in assay [1] and in assay [4] were 90% (active) and 87% (active), respectively. Further, the inhibition is 12% in assay [2] and 5% in assay [3]. Also, the result in assay [5], in assay [6], in assay [7] and in assay [8] was inactive.

For the compound `NOCCCCOc1cc(Cl)c(Cl)cc1Cl`, the growth inhibition in assay [1] is 5%; in assay [4], 92% (active). For the same compound, the inhibition in assay [2] was 6%; in assay [3], -2%. In addition, the outcome in assay [5], in assay [6], in assay [7] and in assay [8] was inactive.

`COc1cc(CNC[C@@H](O)[C@H](Cc2ccccc2)NC(=O)c2cc(C3CCCC3)cc(N3CCCS3(=O)=O)c2)cc(OC)c1`: the growth inhibition was 94% (active) in assay [1] and 95% (active) in assay [4]. Moreover, the figures for the inhibition in assay [2] and in assay [3] were 31% and 2%, respectively. In addition, the result in assay [5], in assay [6], in assay [7] and in assay [8] was inactive.

Take `O=C(/C=C/c1ccc(Cl)c(Cl)c1)NCCCCCCN1CCN(C(=O)Nc2ccc(C(F)(F)F)cc2)CC1`: the growth inhibition was 44% in assay [1] and 100% (active) in assay [4]. The inhibition in assay [2] is 42%; in assay [3], -1%. For the same compound, the outcome in assay [5], in assay [6], in assay [7] and in assay [8] was inactive.

As for `CCn1c(SCc2ccccc2)nc2c1c(=O)[nH]c(=O)n2C`, the growth inhibition in assay [1] was 30%; in assay [4], 96% (active). Also, the inhibition was 1% in assay [2] and -1% in assay [3]. The result in assay [5], in assay [6], in assay [7] and in assay [8] was inactive.

Consider `CCN1CCC(N(Cc2ccc(-c3ccc(C(F)(F)F)s3)cc2)C(=O)Cn2c(CCc3cccc(F)c3F)nc(=O)c3ccccc32)CC1`, for which the growth inhibition in assay [1] was 95% (active); in assay [4] it was 93% (active). Also, the inhibition in assay [2] is 47%; in assay [3] it was 7%. In addition, the outcome in assay [5], in assay [6], in assay [7] and in assay [8] was inactive.

On to `S=C(NCCCCCN1CCC(c2c[nH]c3ccccc23)CC1)Nc1ccc(Cl)c(Cl)c1`, for which the figures for the growth inhibition in assay [1] and in assay [4] were 31% and 101% (active), respectively. Moreover, the values for the inhibition in assay [2] and in assay [3] were 89% (active) and -3%, respectively. In addition, the outcome in assay [5], in assay [6], in assay [7] and in assay [8] was inactive.

Regarding `O=C(Nc1ccc(Cl)cc1)c1cc(Cl)ccc1NC(=O)C1(c2ccc(Cl)cc2)CCCC1`, the growth inhibition in assay [1] is 29%; in assay [4], 85% (active). Besides, the inhibition is 13% in assay [2] and -4% in assay [3]. Besides, the result in assay [5], in assay [6], in assay [7] and in assay [8] was inactive.

As to `C[C@H](CNc1ccnc(Nc2ccc3[nH]c(=O)[nH]c3c2)n1)c1ccccc1`, the growth inhibition in assay [1] was -5%; in assay [4], 100% (active). Also, the inhibition in assay [2] was 61% (active); in assay [3], -2%. Further, the result in assay [5], in assay [6], in assay [7] and in assay [8] was inactive.

As for `Cn1nc(-c2ccc(CN[C@@H]3CCc4ccc(O)cc43)cc2)c2cnc(NC3CCCC3)nc21`, the growth inhibition in assay [1] was 8%; in assay [4], 97% (active). Also, the inhibition is 12% in assay [2] and 0% in assay [3]. In addition, the outcome in assay [5], in assay [6], in assay [7] and in assay [8] was inactive.

As for `COc1ccc2nccc([C@@H](O)CN3CCC(NC(=O)/C=C/c4cccc(NC(C)=O)c4)CC3)c2c1`, the growth inhibition in assay [1] was 60% (active); in assay [4], 90% (active). Further, the results for the inhibition in assay [2] and in assay [3] were 5% and 0%, respectively. In addition, the result in assay [5], in assay [6], in assay [7] and in assay [8] was inactive.

Consider `O=C(N[C@@H](CC1CCCCC1)C(=O)NCCN1CCCC1)c1ccc(O)c(-c2ccc(Cl)c(Cl)c2)c1`, for which the growth inhibition in assay [1] and in assay [4] was 99% (active) in each case. Moreover, the inhibition in assay [2] is 16%; in assay [3] it was 2%. Further, the outcome in assay [5], in assay [6], in assay [7] and in assay [8] was inactive.

Take `CCCCC([C@@H](Cc1ccc2ccccc2c1)C(=O)N[C@H](C(=O)NC)C(C)(C)C)N(O)C=O` (stereo not given in full): the growth inhibition in assay [1] is 97% (active); in assay [4], 100% (active). The inhibition in assay [2] was -6%; in assay [3], 5%. The result in assay [5], in assay [6], in assay [7] and in assay [8] was inactive.

Consider `CC(C)n1cc2c(ccc3nc(N)nc(N)c32)n1`, for which the growth inhibition is -2% in assay [1] and 92% (active) in assay [4]. For the same compound, the inhibition in assay [2] is 65% (active); in assay [3], 1%. Besides, the outcome in assay [5], in assay [6], in assay [7] and in assay [8] was inactive.
